Here are results for 100 molecules from PubChem BioAssay AID777 (Sanford-Burnham Center for Chemical Genomics, 2007).

Out of some 96,000 compounds screened, about 19,000 (20%) were called active.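 How the source made its calls: active means blocking of liver enzyme CYP2C9 beyond about 50% at 5 µM (limit read from the data); inactive means the rest.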 Not all results are given here.

Chain of Cytochrome P450 2C9 (Homo sapiens) (P11712 whole entry, looked up): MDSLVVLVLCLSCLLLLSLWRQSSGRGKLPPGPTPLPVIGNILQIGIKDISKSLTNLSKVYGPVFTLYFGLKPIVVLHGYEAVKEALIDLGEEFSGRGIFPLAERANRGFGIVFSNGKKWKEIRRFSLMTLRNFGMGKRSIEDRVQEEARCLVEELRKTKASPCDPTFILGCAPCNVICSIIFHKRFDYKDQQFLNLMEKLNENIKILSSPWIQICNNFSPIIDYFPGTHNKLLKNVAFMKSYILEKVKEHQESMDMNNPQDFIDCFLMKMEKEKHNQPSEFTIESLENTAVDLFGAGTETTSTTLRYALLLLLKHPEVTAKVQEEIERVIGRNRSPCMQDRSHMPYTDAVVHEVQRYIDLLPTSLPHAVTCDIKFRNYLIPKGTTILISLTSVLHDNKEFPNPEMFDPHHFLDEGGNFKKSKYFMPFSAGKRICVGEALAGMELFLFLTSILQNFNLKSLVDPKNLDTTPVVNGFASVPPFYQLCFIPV

This assay addresses Cytochrome P450 2C9 (Homo sapiens) (UniProt P11712). Put plainly: blockers of cytochrome P450 2C9 activity – biochemical, luminescence, ADME assay, primary screen (AID 777). The settings on record: CYP2C9 Supersomes, luciferin-H conversion, at 5 µM, active compounds read high.
A word on the inhibition: it is the relative decrease from the control value, in per cent. With `COc1ccc2c(Cl)c(-c3nnco3)sc2c1`, the inhibition is 1.6% (inactive). With `Cc1ccc(F)cc1NC(=O)Cc1nn(C)c(=O)c2ccccc12` the figure was 30.2% (inactive); with `O=c1c2ccccc2c(-c2ccc(F)cc2)nn1-c1ccc(C(F)(F)F)cc1`, -2.7% (inactive). For the molecule `Cc1c(-c2nn(C)c(=O)c3ccccc23)oc2ccc(F)cc2c1=O`, the inhibition is 85.2% (active). `CN(C)Cc1c(C#N)c2ccccc2n1C`: the inhibition was -18.4% (inactive). With `COC(=O)C1(S(=O)(=O)C2(C(=O)OC)CCCC2)CCCC1` the figure was 8.4% (inactive). As for `Cc1cc(-c2cccs2)nc(-n2cccc2)n1`, the inhibition was 12.1% (inactive). Regarding `CCOC(=O)C1CCN(C(=O)CC2C(=O)N(Cc3ccccc3)C(C)c3nc4ccccc4n32)CC1` (stereo not given), the inhibition is -0.5% (inactive). With `CC(C)CCNC(=O)CC1C(=O)N(Cc2ccccc2)C(C)c2nc3ccccc3n21` (stereo not given) the figure was 68.6% (active). For the molecule `CCC(=O)NCCc1nc2ccccc2n1CC`, the inhibition is 29.6% (inactive). For `COc1ccccc1/C=C/C1=NC(=C\N(C)C)/C(=O)O1`, the inhibition is -6.3% (inactive). With `Cc1nc(SCC(=O)c2ccccc2)c([N+](=O)[O-])[nH]1` the figure was 39.1% (inactive); with `CC1CCCN(c2ccc(C(=O)NCCc3ccccc3)cn2)C1` (stereo not given), 80.7% (active); with `COc1ccc(C(=O)NC(=S)NNC(=O)CCc2ccccc2)cc1`, 33.8% (inactive).

Take `COc1ccc(C(c2nnnn2Cc2cccs2)N2CCN(c3ccccc3)CC2)cc1OC` (stereo not given): the inhibition is 61.5% (active). Next, `CCN(CC)C(=O)CSc1nnc(-c2cnccn2)n1-c1ccc(C)cc1`: 8.8% (inactive); `O=C(O)C1CCN(C(=O)OCc2ccccc2)CC1`: 5.6% (inactive); `CCN(CC)C(=O)CSC1c2ccccc2C(=O)N1c1ccccc1` (stereo not given): -6.2% (inactive). Next, `CCn1c(SCc2ccc(C)cc2)nnc1-c1nn(-c2ccccc2)ccc1=O`: 5% (inactive); `O=C(CC1CCCCC1)Nc1c2c(nn1-c1ccc(F)cc1)CS(=O)(=O)C2`: -6.5% (inactive). On to `Brc1ccc(C2=CC(c3ccco3)n3ncnc3N2)cc1` (stereo not given), for which the inhibition is 3.2% (inactive). With `Cn1c(Cc2cccc3ccccc23)nnc1SCC(=O)N1CCN(c2cccc(Cl)c2)CC1`, the inhibition was -15.6% (inactive).

In the case of `CCOC(=O)c1cc(C)sc1NC(=O)C1CCC1`, the inhibition was 42.3% (inactive).

Regarding `O=C1CCC(C(=O)Nc2ccc(OC(F)F)cc2)N1` (stereo not given), the inhibition is 1.2% (inactive). As for `Cc1ccnc(SCCn2c(Br)nc3c2c(=O)[nH]c(=O)n3C)n1`, the inhibition was -6.9% (inactive).

Take `N/C(Cc1ccc([N+](=O)[O-])cc1)=N\OC(=O)COc1ccc2ccccc2c1`: the inhibition was 4.4% (inactive). Take `CCCCn1ccnc1C(=O)c1cccc(S(=O)(=O)N2c3ccccc3CC2C)c1` (stereo not given): the inhibition is 68.5% (active). Turning to `COc1ccc(Nc2nc(=O)[nH]nc2C)cc1`, the inhibition was 1.9% (inactive).

In the case of `COc1ccc(NC(=O)c2c(SC)nsc2SC)cc1`, the inhibition is 12.2% (inactive).

For the molecule `c1ccc(Nc2n[nH]nc2-c2ccccc2)cc1`, the inhibition is 28.9% (inactive). On to `O=C(Cn1c(=S)nc2ccccn21)N1CCc2ccccc2C1`, for which the inhibition was 4.1% (inactive). With `CCN(Cc1ccncc1)C(=O)c1cccc(S(=O)(=O)N2CCOCC2)c1` the figure was 94.8% (active); with `Cc1ccc(NC(=O)COc2ccc(-n3ccnc3)cc2)cc1Cl`, 95% (active); with `O=C(CCCN1C(=O)c2ccccc2C1=O)Oc1ccc(Cl)cc1`, 19.8% (inactive).

Consider `Cc1ccc(S(=O)(=O)Nc2nc(C)cc(-n3nc(C)cc3C)n2)cc1`, for which the inhibition was 29.1% (inactive). With `COc1ccc(Cc2nnc(NS(=O)(=O)Cc3ccccc3)s2)cc1` the figure was 60.3% (active); with `CN(CC(=O)Nc1cccc2c1CCCC2)S(=O)(=O)c1ccc(Cl)cc1`, -18.4% (inactive); with `Cc1cccc2cc(CN(Cc3cccs3)C(c3nnnn3C3CCCC3)C(C)C)c(=O)[nH]c12` (stereo not given), -38.3% (inactive). With `COC(=O)CCSc1cc([N+](=O)[O-])cc2c1c(C1OCCS1)nn2-c1ccccc1` (stereo not given) the figure was 34.3% (inactive). Consider `CCCC(=O)Nc1ccccc1N1CCN(C(=O)c2ccccc2)CC1`, for which the inhibition was 35.7% (inactive). `COC(=O)CNC(c1ccccc1Cl)c1cc(Br)ccc1NC(=O)CCN1CCOCC1` (stereo not given): the inhibition was 7.3% (inactive).

With `CC1Cc2ccccc2N1C(=O)CSc1nc2ccccc2o1` (stereo not given), the inhibition is 28.2% (inactive).

For the molecule `COc1cc2[nH]c(=S)n(Cc3ccc(C)o3)c(=O)c2cc1OC`, the inhibition was -0.8% (inactive).

`O=C(CN1C(=O)NC2(CCCCC2)C1=O)NCCC1=CCCCC1`: the inhibition was -1.7% (inactive). Turning to `COc1ccc(C2C3=C(OC(C)=O)c4ccccc4C3=Nc3c2c(=O)n(C)c(=O)n3C)cc1` (stereo not given), the inhibition is 7.6% (inactive). With `Cc1cccc(Cn2c(SCCO)nc3c2c(=O)n(C)c(=O)n3C)c1` the figure was 54% (active); with `CC(C)NS(=O)(=O)c1ccc(OCC(=O)Nc2ccc3c(c2)OCCO3)cc1`, 40.9% (inactive); with `CN(C)S(=O)(=O)c1ccc(NC(=O)COC(=O)c2n[nH]c3ccccc23)cc1`, 13.8% (inactive). For `CC(Sc1nnc(Cc2ccc([N+](=O)[O-])cc2)o1)C(N)=O` (stereo not given), the inhibition was -1.5% (inactive). Next, `CCC(=O)c1cc2c(cc1NC(=O)c1cccs1)OCCO2`: -7% (inactive); `O=C(Nc1ccccc1C(=O)N1CCOCC1)C1CCC(=O)N1C1CCCC1` (stereo not given): -9.2% (inactive). Next, `COc1ccc(-c2cc(C)nc3nc(N)nn23)cc1`: -29.3% (inactive); `Cc1ccc(C(=O)N2CCN(C(=O)N3CCOCC3)CC2)cc1`: 11.5% (inactive); `Cc1cc(C(F)(F)F)nn1CC(=O)N1CCCC1`: 1% (inactive). Consider `O=S(=O)(c1ccc(Sc2nnc3ccccn23)nc1)N1CCOCC1`, for which the inhibition is -4.9% (inactive). Next, `CC(=O)Nc1ccc(S(=O)(=O)NCCc2ccccc2)cc1`: 49.5% (inactive); `Cc1nnc2sc(-c3ccco3)nn12`: -2.2% (inactive); `CCCCCCC(=O)N(O)C1CC(=O)N(c2ccccc2)C1=O` (stereo not given): -18.5% (inactive). Next, `CCCOc1ccc(-c2nc(N)n[nH]2)cc1`: 3.7% (inactive); `CCC(Oc1ccccc1)C(=O)NCc1cccnc1` (stereo not given): 8.8% (inactive); `O=C1/C(=C/c2cccs2)CCc2ccccc21`: 72.8% (active).

As to `COc1ccc(CNc2ccc3c(c2)CCC3)cc1OC`, the inhibition was 7.2% (inactive).

For `Cc1cc(=O)oc(C)c1C(=O)NCc1ccc(F)cc1`, the inhibition was 51.6% (active).

Regarding `COc1ccc(OC)c(C(c2nnnn2C(C)(C)C)N2CCc3ccccc3C2)c1` (stereo not given), the inhibition was 98.9% (active). With `CC(C)(CNCC(O)c1ccccc1)N1CCOCC1` (stereo not given) the figure was -3.5% (inactive); with `CCOC(=O)N1CCN(CC(=O)c2ccc3c(c2)CCN3)CC1`, -1.9% (inactive); with `O=C(Cn1nnc(-c2ccc(CN3CCOCC3)cc2)n1)NC1CCCCC1`, 25.3% (inactive). For the molecule `Cn1cc(S(=O)(=O)N2CCC(Cc3ccccc3)CC2)c(=O)n(C)c1=O`, the inhibition is 23.7% (inactive).

In the case of `Cc1ccc(-c2nn(-c3ccccc3)cc2/C=N/NC(=O)c2ccc3c(c2)OCO3)cc1`, the inhibition was 76.1% (active). In the case of `O=C(Cn1cc2c(n1)CCCCC2)NCCN1CCOCC1`, the inhibition is -11.3% (inactive). With `CC(C)(C)n1nnc(CCc2nnn(C(C)(C)C)n2)n1` the figure was 3.2% (inactive); with `O=C(Cc1c(O)c2ccccc2[nH]c1=O)NCc1ccccc1`, 9.8% (inactive); with `Cc1nc2c(-c3ccc(F)cc3)c(C)nn2c(C)c1CCC(=O)NCc1ccco1`, 24.9% (inactive). With `CCc1cc(Br)ccc1NC(=O)C1CCCO1` (stereo not given) the figure was -2.1% (inactive). With `Cc1ccc(SCc2cc(=O)[nH]c(N3CCCCC3)n2)cc1` the figure was 14.9% (inactive); with `O=C(CCOc1ccccc1)NCc1ccccc1`, 6.9% (inactive); with `CCN=C1SC(CC(=O)Nc2ccc(C)cc2)C(=O)N1CC` (stereo not given), -8.7% (inactive).

For `O=C1CCCc2c1nc(-c1cccc(Cl)c1)n2O`, the inhibition was 11.3% (inactive).

For the molecule `Cc1ccc(Cc2cncc(O)c2)cc1S(=O)(=O)O`, the inhibition was 0.1% (inactive). Next, `Cn1c(-c2ccco2)nc2cc3ccccc3cc21`: 26.1% (inactive); `CCCNC(=O)c1c(N)n(-c2ccc(S(N)(=O)=O)cc2)c2nc3ccccc3nc12`: -2.9% (inactive); `O=C1CC(Sc2ncn[nH]2)C(=O)N1c1ccccc1` (stereo not given): -21.9% (inactive). Consider `Cn1c(-c2ccc(F)cc2)cnc1SCC(=O)NCc1ccco1`, for which the inhibition was 9.5% (inactive).

On to `COC(=O)Nc1ccc(S(=O)(=O)N(C)CC(F)(F)C(F)F)cc1`, for which the inhibition is 59.2% (active). Turning to `CCOC(=O)NC(C(F)(F)F)(C(F)(F)F)P(=O)(c1ccccc1)c1ccccc1`, the inhibition is -2.2% (inactive). Next, `CC(C)(C)NC(=O)Cn1nnc(-c2ccccc2Cl)n1`: -42.7% (inactive); `CCOC(=O)c1c(NC(=O)c2ccc(Br)o2)sc2c1CCCC2`: 10.2% (inactive); `CC1CN(c2nc(-c3ccccc3)nnc2-c2ccccc2)CC(C)O1` (stereo not given): 14.1% (inactive). For `O=C1Nc2ccc(Br)cc2/C1=N/N=C/C1=C(N2CCOCC2)C(=C\c2ccccc2)/CC1`, the inhibition was 84.9% (active).

As to `O=C1c2ccccc2C(Nc2ccc3c(c2)OCCO3)N1Cc1ccco1` (stereo not given), the inhibition is 64% (active). With `CCN(c1ccccc1)S(=O)(=O)c1ccc(NC(=O)C(C)(C)C)cc1` the figure was 31.5% (inactive); with `COCCOC(=O)C1=C(C)Nc2nc(C)nn2C1c1ccccc1` (stereo not given), 16.7% (inactive).

In the case of `COc1cccc(N2C(=O)C3CCCN3C2c2ccc(F)cc2)c1` (stereo not given), the inhibition was -9.4% (inactive).

For `CCOC(=O)c1nc(C)n(-c2ccc(Cl)cc2Cl)n1`, the inhibition is -0.6% (inactive). Regarding `COC(=O)CCSc1nccn1Cc1ccccc1`, the inhibition was 10.8% (inactive).

Regarding `O=C(Nc1ccc(Br)cc1)C1CCC(=O)N1Cc1ccccc1Cl` (stereo not given), the inhibition is 89.5% (active). As for `NC(CSC12CC3CC(CC(C3)C1)C2)C(=O)O` (stereo not given), the inhibition was 9.2% (inactive).

As to `Cn1c(=O)c2c(nc(SCCNS(=O)(=O)c3ccccc3)n2C)n(C)c1=O`, the inhibition is 42.7% (inactive). Consider `Cc1ccc(C)c(N2C(=O)CS/C2=N\NC(=O)c2ccccc2Cl)c1`, for which the inhibition was 77.7% (active). With `Cc1ccc(-n2ncc3c(Nc4cccc(C(=O)O)c4)ncnc32)cc1`, the inhibition was 29.6% (inactive).
